# About 810 (68%) of roughly 1,200 compounds were called active. The set was probably picked from earlier hits. These entries were drawn from the full list. Entries with a potency or affinity are not part of this list. A number with no mark means an inactive call. No rule for the calls is given here.
# Experiment: TRPM1 promoter luciferase signal decrease, dose response, MITF inhibitor project, cell-based, SK-MEL-5, cherry-picked, set 3 (AID 493073)
# Conditions: SK-MEL-5 TRPM1 promoter luciferase, 24 h; series mostly up to 35 µM; activity change, negative = inhibition: at the top concentration
row,Compound,"activity change, negative = inhibition"
1,O=C(CSc1nc2ccccc2[nH]1)c1ccc2c(c1)OCO2,102%
2,O=C(Nc1ccc(Br)cc1)c1ccc2c(c1)OCO2,39.3%
3,CCOc1ccc2cc(C#N)c(SCC(=O)OC)nc2c1,112%
4,CC(=O)Nc1ccc(-c2nc3ccccc3o2)cc1,57.7%
5,Cc1occc1C(=O)N/N=C/c1ccc(OCc2ccccc2)cc1,87.6%
6,CCc1nc2oc3ccccc3c(=O)c2cc1C(=O)OC,12.5%
7,COc1ccc(-c2csc(Nc3ccccn3)n2)cc1OC,-24.3%
8,Cc1nc(-c2ccccn2)sc1C(=O)Nc1ccc(F)cc1F,45.1%
9,COCn1c(COc2ccccc2)nc2ccccc21,71.5%
10,Cc1ccc(-n2cc(CNCCCn3cccn3)c(-c3cccc(C)c3)n2)cc1,-100%
11,Cc1oc(=O)c(NC(=O)c2ccccc2)cc1C(=O)c1ccccc1,90.5%
12,CN(C)c1ccc(/C=N/N2CCN(c3ccccn3)CC2)cc1,80.7%
13,CN(C)c1ccc(CNc2ccccn2)cc1,108%
14,CN(C)c1ccc(NC(=O)Nc2ccc3c(c2)nnn3C)cc1,90.3%
15,CC(C)OC(=O)CSc1nc2cc3c(cc2cc1C#N)OCO3,69%
16,O=C(Nc1ccc(N2CCOCC2)c(Cl)c1)c1cccc(F)c1,102%
17,Cc1ccc(N2C(=O)c3ccc(N)cc3C2=O)cc1C,101%
18,Oc1ccc(-c2nnc(SCC3CCCCC3)o2)cc1,108%
19,CCN1CCN(CCCNC(=O)c2ccc3c(Cl)c4c(nc3c2)CCCC4)CC1,-101%
20,CCCC1=Nc2cc(C(=O)NCCN3CCCC3)ccc2Sc2ccccc21,-84%
21,COc1ccc(/C=C2\Sc3ccc(C(=O)NCCN4CCCCCC4)cc3N(C)C2=O)cc1,-76.3%
22,COc1ccc(C[C@H]2CN3C(=NC[C@@H]3C(C)C)N2CCNC(=O)c2ccc(C)c(Br)c2)cc1,-111%
23,Cc1ccc(-c2noc(-c3ccno3)n2)cc1,83.1%
24,O=C(NCc1ccc2c(c1)OCO2)c1cc(=O)[nH]c2ccccc12,0.381%
25,Cc1ccc2[nH]c(=O)c(CN(CCCN(C)C)C(=O)Nc3cccc(Cl)c3)cc2c1,-105%

row,Compound,"activity change, negative = inhibition"
1,Nc1c(N(CCC2=CCCCC2)C(=O)COc2ccc(F)cc2)c(=O)[nH]c(=O)n1Cc1ccccc1,-94.3%
2,O=C(NCc1csc(-c2cccs2)n1)C1CCC1,76.4%
3,CCOc1ccc(NC(=O)c2ccc3snnc3c2)cc1,-60.8%
4,O=C(Nc1ccc(Cl)cc1)OCc1ccccn1,105%
5,O=C(Nc1ccc2c(c1)OCCO2)c1ccoc1,39.9%
6,O=C(Nc1ccc2c(c1)OCCO2)c1cccc(Cl)c1Cl,22.9%
7,O=C1CN(c2ccccc2)C(=S)N1C(=O)c1ccccc1,75%
8,COc1ccc(NC(=O)c2cc(F)cc(F)c2)cc1Cl,-77.3%
9,O=[N+]([O-])c1ccc(N/N=C/C=C/c2ccco2)cc1,51%
10,CCN(CC)CC(=O)Nc1scc2c1c(=O)oc1ccccc12,129%
11,Fc1ccc(-c2nnc(-c3ccc(F)cc3)o2)cc1,47.1%
12,CCOC(=O)c1ccc(NC(=O)Cc2cccs2)cc1,77.7%
13,CCc1ccc(Nc2nc(C)cc(C)n2)cc1,83.9%
14,C/C(=C\c1ccccc1)C(=O)Nc1ccc(Cl)cn1,47.7%
15,O=C(N/N=C/C(Cl)=C\c1ccccc1)c1cccs1,64.5%
16,Brc1cccc(/C=N/Nc2nn[nH]n2)c1,-36.9%
17,Cc1ccc2cc(NC(=O)Cc3ccccc3)ccc2n1,76.3%
18,CN(c1cccc(NC(=O)COc2ccc(Cl)cc2Cl)c1)S(C)(=O)=O,40.2%
19,O=C(Nc1ccccc1)O/N=C/c1ccc(F)cc1,42.1%
20,O=C(N/N=C/c1ccccc1)c1ccco1,51.9%
21,O=C(C[n+]1cc(-c2ccc(F)cc2)n2c1CCC2)c1cccs1,47.1%
22,COc1cc(-c2nnc(-c3ccco3)o2)ccc1OCc1ccccc1,46.7%
23,COc1ccc(C(=O)Nc2ccc3ccccc3c2)cc1OC,80.8%
24,CCOC(=O)C1(Cc2ccccc2)CCCN(CCCn2cccn2)C1 (centres undefined),-1.67%
25,CCOc1ccc(-c2nnc(-c3cccs3)o2)cc1OCC,136%

row,Compound,"activity change, negative = inhibition"
1,O=C(COc1ccc2c(c1)CCC2)N1CCc2ccccc21,100%
2,Oc1cc(NCc2cccnc2)ccc1-c1nc2ccccc2o1,15.3%
3,Cc1ccc2nc(-c3cccnc3)oc2c1,15.7%
4,O=C(Nc1ccccc1Cl)c1cc(=O)c2ccccc2o1,-80.1%
5,CC(C)c1ccc(CNc2ncccn2)cc1,103%
6,COCc1nc(-c2ccc(-c3ccccc3)nc2OC)no1,6%
7,COc1cc(CN2CCC(Cc3ccccc3)CC2)cc(OC)c1OC,102%
8,COc1ccc(S(=O)NC2CCCCC2)c(OC)c1C (centres undefined),21.7%
9,O=C(CCCCC(=O)NN=Cc1ccccc1O)NN=Cc1ccccc1O,23.5%
10,CC(C)C(NC(=O)OCc1ccccc1)C(=O)OCC(=O)N1CCCCC1 (centres undefined),5.47%
11,Cc1ccc2c(COC(=O)c3n[nH]c4ccccc34)cc(=O)oc2c1,114%
12,N#Cc1ccc(-c2cccnc2)nc1SCC(=O)c1ccccc1,33.3%
13,O=C(CCCCl)NC(=S)Nc1ccc(N2CCOCC2)cc1,13.8%
14,CS(=O)(=O)c1ncc(Cl)c(C(=O)Nc2ccc3ccccc3c2)n1,-108%
15,CCNc1nc(N)c(C(=O)c2ccc(Cl)s2)s1,45.7%
16,COc1ccc(-c2nc(-c3ccncc3)no2)cc1OC,111%
17,c1ccc(OCc2nn3c(-c4ccccn4)nnc3s2)cc1,51%
18,COc1cccc(/C=N/NC(=O)CN2CC(c3ccccc3)CC2=O)c1OC (centres undefined),-2.27%
19,Cc1cc(/C=C(\C#N)C(=O)O)c(C)n1CC(C)C,8.27%
20,CSCCNC(=O)c1ccc2nc(Cc3ccccc3F)oc2c1,85.4%
21,O=C(Nc1ccc2nc(-c3ccccc3)[nH]c2c1)c1ccco1,128%
22,Cc1nc2ccc(NC(=O)c3ccco3)cc2nc1C,7.37%
23,Cc1nc(NC(=O)C2CC2)sc1C(=O)Nc1ccccc1Cl,64.3%
24,CN(C)c1ccc(/C=N\NC(=O)c2cccc3cc[nH]c23)cc1,27.5%
25,O=C(CSCc1c(F)cccc1F)Nc1ccccc1,134%

row,Compound,"activity change, negative = inhibition"
1,O=C(CCC1CCCN(C(=O)c2cc3ccccc3o2)C1)NCc1ccc(F)c(F)c1 (centres undefined),3.79%
2,CN(C)CCCNc1nc2sc3c(c2c(=O)n1CCc1ccccc1)CCCCC3,-102%
3,CCOC(=O)C1CCCN(C(=O)C2CCN(S(=O)(=O)CC)CC2)C1 (centres undefined),93%
4,N/C(=N\OC(=O)c1ccc(Cl)cc1Cl)c1ccncc1,21.6%
5,CC(C)S(=O)(=O)c1csc(C(=O)Nc2ccc(F)cc2)c1N,52%
6,C/C(=N\Nc1cc(N2CCOCC2)ncn1)c1ccccc1,65.8%
7,Cc1ccc(/C=c2/sc3n(c2=O)CCCN=3)o1,-79.4%
8,Cc1ccc2oc(=O)n(CCCOc3ccccc3)c2c1,102%
9,CCCCOc1ccc(-c2ncc([N+](=O)[O-])cn2)cc1,84.2%
10,CN(CC(=O)N1CCCCCC1)S(=O)(=O)c1ccccc1,43.9%
11,CC1CCN(C(=O)c2cc3ccccc3o2)CC1,102%
12,Nc1nnc(/C=C/c2ccccc2Cl)s1,39%
13,CC(=O)c1c(C)[nH]c(C(=O)Nc2ccc(C)c(C)c2)c1C,-69.8%
14,CC(C)(C)OC(=O)N1CCN(C(=O)c2nc[nH]c2C(=O)N2CCN(c3ccccc3)CC2)CC1,-40.2%
15,NC(=O)c1ccccc1NC(=O)/C=C/c1cccc(Cl)c1,110%
16,Cc1cc(Cl)ccc1OCCCC(=O)N1CCOCC1,94.9%
17,O=C1N=C(N2CCOCC2)S/C1=C\C=C/c1ccccc1,61.8%
18,C=CCN1C(=O)S/C(=C\c2ccc(N3CCOCC3)cc2C)C1=O,92%
19,O=Cc1ccc(N2Cc3ccccc3C2)cc1,35.6%
20,CC(C)(C)N=Cc1cc(-c2ccccc2)sc1O,80.6%
21,CCOC(=O)c1cnc2c(ccc3ccccc32)c1N,7.22%
22,c1ccc(-n2ncc3c(NCc4cccs4)ncnc32)cc1,10.2%
23,COCC(C)Nc1ncnc2c1cnn2-c1ccc(Cl)cc1 (centres undefined),22.2%
24,CCCCN=C(C)c1c(O)c2ccccc2oc1=O,114%
25,COc1ccccc1-c1nnc(-c2ccc(C)cc2)o1,-51.6%

row,Compound,"activity change, negative = inhibition"
1,COc1ccccc1-c1nc(-c2ccc(C)nc2OC)no1,94.9%
2,CCCCOC(=O)c1[nH]c(C)c(C(=O)OC)c1C,-83.5%
3,CCOC(=O)c1cc2sccc2n1CC(=O)N1c2ccccc2CC1C (centres undefined),-77.9%
4,CCN(C(=O)c1ccco1)c1nc(-c2ccc(OC)cc2)cs1,42.3%
5,CS(=O)(=O)c1ccc2nc(NC(=O)c3ccccc3Br)sc2c1,25.9%
6,Cc1ccc(-c2noc(CN3CCCCC3)n2)cc1,132%
7,CCCCOc1ccc(-c2nnn(C(C)(C)C(=O)OC)n2)cc1,47.7%
8,COc1ccc(/C=N/N=C2/SCC(=O)N2Cc2ccccc2)cc1,-76.4%
9,O=[N+]([O-])c1ccccc1OCCCOc1cccc2cccnc12,124%
10,C=CCOc1ccc(/C=C/C(C)=N\O)cc1,95.6%
11,COc1ccc(C(=O)/C=C(\C)Nc2ccc3c(c2)OCO3)cc1,32.1%
12,O=C(CSc1ccccn1)c1ccc2c(c1)OCO2,40.3%
13,CCOC(=O)C1(Cc2cccc(OC)c2)CCCN(C(=O)CSC)C1 (centres undefined),115%
14,N#Cc1nc(/C=C/c2ccccc2)oc1NCCCN1CCOCC1,71.7%
15,Cc1cc(C(=O)Nc2ccc([N+](=O)[O-])cn2)cs1,76.1%
16,Cc1cc(O)ccc1Nc1nc(-c2cccnc2)cs1,72.3%
17,CC(=O)c1cccc(Nc2nc(-c3cccnc3)cs2)c1,104%
18,C/C(=N/N=C(/C)c1cccs1)c1cccs1,34.9%
19,Cc1nc2cc(NC(=O)Nc3cccc([N+](=O)[O-])c3)ccc2n1C,78.1%
20,C/C(=N/Nc1nc(C)c(C)s1)c1cccc([N+](=O)[O-])c1,93.8%
21,Cc1nn(C)cc1/C=C/C(=O)c1cccs1,107%
22,CCCN1C(=O)c2ccc(C(=O)Nc3cc(C)ccc3O)cc2C1=O,90.1%
23,CC1Cc2cc(-c3csc(N)n3)ccc2O1 (centres undefined),79.4%
24,COc1ccc(Nc2oc(-c3ccc(OC)cc3)nc2C#N)cc1,108%
